The values that follow come from PubChem BioAssay (NCATS).

Inconclusive results are not listed. A call without a number means that no potency is given here. Values without a mark were called inactive. The source made the active and inactive calls. The call rests on the fitted dose curve; in most records, active means well fitted inhibition curve with a large enough effect; inconclusive means small, poorly fitted or top-dose-only effect; inactive means flat fitted curve, though single readings scatter.
Potency means the concentration at half of the fitted maximal effect.

For this test, the system named is Zika virus NS2B-NS3 protease. Description: Primary screen GU AMC qHTS for Zika virus inhibitors (AID 1347154). Further: nearly all actives have a fitted effect of over 70% in size. Particulars: Zika NS2B-NS3 unlinked protease, AMC fluorogenic substrate; series mostly up to 54.1 µM; activity change, negative = inhibition: at the top concentration. The method in brief:
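Fluorogenic AMC-substrate cleavage by noncovalent NS2B-NS3 protease complex (25 nM, pH 8.0 Tris buffer with Tween 20) followed for 15 minutes at room temperature (~20% conversion). Percent inhibition from ex340/em450 signal change, fitted by 4-parameter Hill equation.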
On to `NC(=NCCC[C@H](N)C(=O)O)N[N+](=O)[O-]`, for which the “activity change, negative = inhibition” value was 13.4%.

For the compound `Cc1nccc2c1[nH]c1ccccc12`, the Potency is 26.7 µM (active). The same measure, in the same setting: next, `C[C@@H](N)Cc1cnc[nH]1`: “inactive”; `Oc1ccc2c3c1O[C@H]1c4[nH]c5c(c4C[C@@]4(O)[C@@H](C2)N(CC2CC2)CC[C@]314)C[C@@]1(O)[C@H]2Cc3ccc(O)c4c3[C@@]1(CCN2CC1CC1)[C@H]5O4`: “inactive”; `c1ccc2sc(C3(N4CCCCC4)CCCCC3)cc2c1`: “inactive”.

Take `O=C(Cc1ccc(Cl)c(Cl)c1)N1CCCCC1CN1CCCC1` (stereo not given): the “activity change, negative = inhibition” value was 13.1%. `O=C1CCCN1CC#CCN1CCCC1`: the Potency entry is “inactive”. For the compound `NC1CC1c1ccccc1` (stereo not given), the “activity change, negative = inhibition” value is -13.3%. `NCc1cc(=O)[nH]o1`: the Potency entry was “inactive”.

Take `NC1CCc2cc(O)c(O)cc2C1` (stereo not given): the Potency result is “inactive”.
